Experimental data as given in PubChem BioAssay AID1159580 (chemical genetic matrix, 2015).
Several values for one entry are separate records, joined by “and”; a condition that tells them apart may be missing. Equal entries are not always repeated. Screen size: about 5,500 compounds; about 2,000 (36%) were called active. Roughly 18% stayed inconclusive and do not appear here. No stated cut-off is given here; in the data, active means normalized growth mostly below about 0.91 (no sharp cut-off); inconclusive means no clear call, values can overlap the other calls; inactive means mostly above about 0.92. The list shows a part of the results.

Experiment: chemical genetic growth profiling, strain panel (AID 1159580);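 further: tested at 20 µM; growth read once vehicle control cultures reached saturation at 30 °C; 1 = growth at the plate median or of vehicle wells; lower values mean less growth of the strain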
Conditions: S. cerevisiae deletion strains, growth OD

Measured: normalized growth

O=c1ccc2cc(O[C@@H]3O[C@H](CO)[C@@H](O)[C@H](O)[C@H]3O)c(O)cc2o1
inactive: locus YAL013W, strain DEP1, active compounds read low 1.04 | locus YAL021C, strain ccr4, active compounds read low 0.991 | locus YAL026C, strain drs2, active compounds read low 0.997 | locus YAL030W, strain snc1, active compounds read low 0.971 | locus YBL061C, strain skt5, active compounds read low 0.972 | locus YBR009C, strain hhf1, active compounds read low 1.01 | locus YBR021W, strain FUR4, active compounds read low 1.06 | locus YBR023C, strain chs3, active compounds read low 0.983 | locus YBR171W, strain sec66, active compounds read low 0.956 | locus YBR229C, strain ROT2, active compounds read low 1.02 | locus YBR231C, strain swc5, active compounds read low 0.982 | locus YBR279W, strain paf1, active compounds read low 0.988 | locus YCL011C, strain gbp2, active compounds read low 0.99 | locus YCL016C, strain dcc1, active compounds read low 0.999 | locus YCL029C, strain bik1, active compounds read low 0.998 | locus YCL061C, strain MRC1, active compounds read low 0.983 | locus YCL069W, strain vba3, active compounds read low 0.977 | locus YCR088W, strain abp1, active compounds read low 0.978 | locus YDL005C, strain med2, active compounds read low 0.958 | locus YDL035C, strain GPR1, active compounds read low 1.04 | locus YDL040C, strain nat1, active compounds read low 0.976 | locus YDL074C, strain BRE1, active compounds read low 1.02 | locus YDL101C, strain DUN1, active compounds read low 1.01 | locus YDL134C, strain PPH21, active compounds read low 1.02 | locus YDL185W, strain tfp1, active compounds read low 1 | locus YDL192W, strain arf1, active compounds read low 0.991 | locus YDR001C, strain nth1, active compounds read low 0.987 | locus YDR069C, strain doa4, active compounds read low 0.977 | locus YDR101C, strain arx1, active compounds read low 0.995 | locus YDR137W, strain rgp1, active compounds read low 1 | locus YDR159W, strain sac3, active compounds read low 0.978 | locus YDR162C, strain NBP2, active compounds read low 1.04 | locus YDR195W, strain ref2 0.875 | locus YDR297W, strain sur2, active compounds read low 0.988 | locus YDR318W, strain mcm21, active compounds read low 0.999 | locus YDR334W, strain swr1, active compounds read low 0.982 | locus YDR335W, strain msn5, active compounds read low 0.995 | locus YDR388W, active compounds read low 0.986 | locus YDR392W, strain spt3, active compounds read low 1.02 | locus YDR502C, strain sam2, active compounds read low 0.993 | locus YEL003W, strain gim4, active compounds read low 0.986 | locus YEL037C, strain rad23, active compounds read low 0.982 | locus YEL061C, strain CIN8 (second series), active compounds read low 0.974 | locus YEL061C, strain CIN8, active compounds read low 1.01 | locus YER015W, strain faa2, active compounds read low 0.992 | locus YER016W, strain bim1, active compounds read low 0.983 | locus YER110C, active compounds read low 0.99 | locus YER111C, strain swi4, active compounds read low 0.961 | locus YER155C, strain BEM2 (second series), active compounds read low 0.927 | locus YER155C, strain BEM2, active compounds read low 1 | locus YER167W, strain BCK2, active compounds read low 1.02 | locus YFR010W, strain ubp6, active compounds read low 0.974 | locus YGL078C, strain dbp3, active compounds read low 0.997 | locus YGL086W, strain mad1, active compounds read low 0.979 | locus YGL167C, strain pmr1, active compounds read low 0.964 | locus YGL173C, strain kem1, active compounds read low 0.977 | locus YGL227W, strain vid30, active compounds read low 0.981 | locus YGL240W, strain doc1, active compounds read low 0.981 | locus YGL248W, strain PDE1, active compounds read low 1.03 | locus YGL253W, strain hxk2, active compounds read low 0.994 | locus YGR135W, strain pre9, active compounds read low 0.995 | locus YGR252W, strain gcn5, active compounds read low 0.997 | locus YHR013C, strain ard1, active compounds read low 0.963 | locus YHR027C, strain rpn1, active compounds read low 0.978 | locus YHR030C, strain SLT2, active compounds read low 1.01 and 1.03 | locus YHR079C, strain IRE1 (second series), active compounds read low 0.99 | locus YHR079C, strain IRE1, active compounds read low 1.02 | locus YHR094C, strain hxt1, active compounds read low 0.995 | locus YHR129C, strain ARP1, active compounds read low 1.02 | locus YHR142W, strain chs7, active compounds read low 0.982 | locus YHR200W, strain rpn10, active compounds read low 0.999 | locus YIL066C, strain RNR3, active compounds read low 1.05 | locus YIL073C, strain SPO22, active compounds read low 1.02 | locus YIL125W, strain kgd1, active compounds read low 0.995 | locus YIR030C, strain dcg1, active compounds read low 0.986 | locus YJL092W, strain hpr5, active compounds read low 0.994 | locus YJL095W, strain BCK1 (second series), active compounds read low 0.973 | locus YJL095W, strain BCK1, active compounds read low 1.01 and 1.02 | locus YJL115W, strain asf1, active compounds read low 0.971 | locus YJL129C, strain trk1, active compounds read low 0.993 | locus YJL134W, strain LCB3, active compounds read low 1.01 | locus YJL154C, strain vps35, active compounds read low 0.98 | locus YJL164C, strain tpk1, active compounds read low 0.991 | locus YJL166W, strain qcr8, active compounds read low 0.962 | locus YJL168C, strain set2, active compounds read low 0.987 | locus YJL187C, strain SWE1 (second series), active compounds read low 1.01 | locus YJR043C, strain POL32, active compounds read low 1.04 | locus YJR066W, strain TOR1, active compounds read low 0.954 | locus YKL009W, strain mrt4, active compounds read low 0.978 | locus YKL068W, active compounds read low 1 | locus YKL085W, strain MDH1 (second series), active compounds read low 0.996 | locus YKL085W, strain MDH1, active compounds read low 0.996 | locus YKL160W, strain elf1, active compounds read low 0.992 | locus YKR001C, strain vps1, active compounds read low 0.983 | locus YKR026C, strain gcn3, active compounds read low 0.964 | locus YKR091W, strain srl3, active compounds read low 0.971 | locus YLL001W, strain dnm1, active compounds read low 0.962 | locus YLL026W, active compounds read low 0.988 | locus YLL041C, strain sdh2, active compounds read low 0.971 | locus YLR027C, strain aat2, active compounds read low 0.983 | locus YLR039C, strain RIC1, active compounds read low 1.03 | locus YLR058C, strain SHM2, active compounds read low 1.02 | locus YLR102C, strain apc9, active compounds read low 1 | locus YLR113W, strain HOG1, active compounds read low 1.01 | locus YLR221C, strain rsa3, active compounds read low 1.03 | locus YLR258W, strain gsy2, active compounds read low 0.973 | locus YLR262C, strain YPT6 (second series), active compounds read low 0.955 | locus YLR262C, strain YPT6, active compounds read low 1.08 | locus YLR268W, strain sec22, active compounds read low 0.989 | locus YLR320W, strain mms22, active compounds read low 0.984 | locus YLR330W, strain CHS5, active compounds read low 1.02 | locus YLR342W, strain FKS1 (second series), active compounds read low 1.03 | locus YLR342W, strain FKS1, active compounds read low 0.973 | locus YLR357W, strain rsc2, active compounds read low 0.96 | locus YLR370C, strain arc18, active compounds read low 0.989 | locus YLR371W, strain rom2, active compounds read low 0.993 | locus YLR384C, strain iki3, active compounds read low 0.97 | locus YLR418C, strain cdc73, active compounds read low 1.03 | locus YML016C, strain PPZ1, active compounds read low 1.02 | locus YML032C, strain rad52, active compounds read low 1.01 | locus YML120C, strain ndi1, active compounds read low 0.978 | locus YML124C, strain tub3, active compounds read low 0.991 | locus YMR058W, strain fet3, active compounds read low 0.978 | locus YMR078C, strain ctf18, active compounds read low 0.99 | locus YMR125W, strain sto1, active compounds read low 0.97 | locus YMR129W, active compounds read low 0.991 | locus YMR205C, strain PFK2, active compounds read low 0.962 | locus YMR223W, strain ubp8, active compounds read low 0.99 | locus YMR231W, strain pep5, active compounds read low 0.971 | locus YMR307W, strain GAS1, active compounds read low 1.09 | locus YNL067W, strain RPL9B, active compounds read low 1.01 | locus YNL071W, strain lat1, active compounds read low 0.993 | locus YNL128W, strain TEP1, active compounds read low 1.03 | locus YNL183C, strain NPR1, active compounds read low 0.962 | locus YNL209W, strain ssb2, active compounds read low 0.993 | locus YNL233W, strain BNI4, active compounds read low 1.01 | locus YNL248C, strain rpa49, active compounds read low 1.01 | locus YNL250W, strain rad50, active compounds read low 1.02 | locus YNL271C, strain bni1, active compounds read low 0.993 | locus YNL298W, strain CLA4, active compounds read low 0.985 | locus YNL307C, strain MCK1, active compounds read low 1 | locus YNL322C, strain KRE1 (second series), active compounds read low 0.947 | locus YNR049C, strain mso1, active compounds read low 0.973 | locus YNR052C, strain pop2, active compounds read low 0.994 | locus YOL012C, strain htz1 0.76 | locus YOL147C, strain pex11, active compounds read low 0.996 | locus YOR001W, strain rrp6, active compounds read low 0.987 | locus YOR061W, strain CKA2, active compounds read low 1.02 | locus YOR069W, strain VPS5, active compounds read low 1.01 | locus YOR070C, strain gyp1, active compounds read low 0.981 | locus YOR080W, strain dia2, active compounds read low 0.948 | locus YOR083W, strain WHI5, active compounds read low 0.981 | locus YOR106W, strain vam3, active compounds read low 0.97 | locus YOR136W, strain idh2, active compounds read low 0.991 | locus YOR144C, strain elg1, active compounds read low 0.999 | locus YOR184W, strain ser1, active compounds read low 0.997 | locus YOR231W, strain MKK1, active compounds read low 1.04 | locus YOR265W, strain rbl2, active compounds read low 0.984 | locus YOR270C, strain vph1, active compounds read low 1 | locus YOR290C, strain snf2, active compounds read low 1 | locus YOR316C, strain cot1, active compounds read low 0.991 | locus YPL051W, strain arl3, active compounds read low 0.99 | locus YPL078C, strain atp4, active compounds read low 0.962 | locus YPL106C, strain sse1, active compounds read low 0.962 | locus YPL240C, strain hsp82, active compounds read low 0.968 | locus YPL241C, strain CIN2, active compounds read low 1.01 | locus YPL256C, strain CLN2, active compounds read low 1.02 | locus YPR119W, strain clb2, active compounds read low 0.99 | locus YPR141C, strain kar3, active compounds read low 0.996 | locus YPR163C, strain tif3, active compounds read low 0.987 | locus YPR167C, strain met16, active compounds read low 0.986 | strain wtn01, active compounds read low 0.997
